Activity calls are given as the source filed them.
Assays:
[1] = system: PRMT1 (protein arginine N-methyltransferase 1); assay: small molecules binding arginine methyltransferase PRMT1 – biochemical, small-molecule microarray, 635 nm fluorescence, primary screen (AID 1088); conditions: higher = more signal;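 note: binding of Prmt1 protein to compounds spotted on small-molecule microarray slides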
[2] = growth effects on S. cerevisiae YJM789 – YJM789 clinical isolate, OD600, 24 h, basal, primary screen (AID 1089); conditions: higher = more signal, called active from +8 up or from −8 down;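 note: growth of clinical yeast isolate S. cerevisiae YJM 789 seeded 1000 cells per well; test concentration not given here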
[3] = S. pombe growth modifiers, basal conditions – strain 972, OD600, 24 h, no modulator, primary screen (AID 1090);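 note: basal condition with compound alone and no growth modifier present; test concentration not given here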; conditions: S. pombe 972 growth, higher = more signal, called active from +8 up or from −8 down
[4] = budding yeast growth modifiers under rapamycin – strain BY4716, OD600, 96 h, primary screen (AID 1091); note: test concentration not given here; conditions: S. cerevisiae BY4716 + rapamycin, higher = more signal, called active from +8 up or from −8 down
[5] = target: Torsin-1A-interacting protein 2 (Homo sapiens) (UniProt Q8NFQ8); assay: small molecules binding lysate-expressed LULL1 – cell lysate, human LULL1 lysate, 635/667 nm fluorescence, primary screen (AID 1092); conditions: small-molecule microarray, hLULL1 lysate binding, 635 nm fluorescence; higher = more signal;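 note: probe is lysate of COS7 cells overexpressing human LULL1; score merges per-feature 667 nm fluorescence with signal-to-noise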
[6] = optical density change of DRC41 E. coli – strain DRC41, OD650, 24 h, E. coli filamentation project, primary screen (AID 1093);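 note: MC1000 strain lacking acrAB efflux and sulA so SOS filamentation is blocked; test concentration not given here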; conditions: E. coli DRC41 growth, higher = more signal, called active from +8 up or from −8 down
[7] = probe aLefty2 binding to arrayed compounds – biochemical, biotinylated probe, 635/667 nm fluorescence, primary screen (AID 1094); conditions: small-molecule microarray, higher = more signal;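 note: score merges spot fluorescence near 667 nm with spot signal-to-noise ratio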
[8] = system: Noggin (protein binding on small-molecule microarray); assay: small molecules binding Noggin protein – biochemical, 635/667 nm fluorescence, primary screen (AID 1095); conditions: 635 nm fluorescence, higher = more signal;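 note: score merges 667 nm feature fluorescence with signal to noise over triplicate slides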
[9] = target: Neurogenic locus notch homolog protein 3 (Homo sapiens) (UniProt Q9UM47); assay: small molecules binding NOTCH3 protein – biochemical, 635/667 nm fluorescence, primary screen (AID 1096); conditions: small-molecule microarray, 635 nm fluorescence, higher = more signal
[10] = probe aEGFR binding to arrayed compounds – biochemical, biotinylated probe, 635/667 nm fluorescence, primary screen (AID 1097); conditions: small-molecule microarray, higher = more signal;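 note: probe is a biotinylated anti-EGFR antibody binding compounds printed on slides; score combines fluorescence near 667 nm and signal to noise of each spot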

Sequence of Neurogenic locus notch homolog protein 3 (Homo sapiens) (Q9UM47 whole entry, looked up): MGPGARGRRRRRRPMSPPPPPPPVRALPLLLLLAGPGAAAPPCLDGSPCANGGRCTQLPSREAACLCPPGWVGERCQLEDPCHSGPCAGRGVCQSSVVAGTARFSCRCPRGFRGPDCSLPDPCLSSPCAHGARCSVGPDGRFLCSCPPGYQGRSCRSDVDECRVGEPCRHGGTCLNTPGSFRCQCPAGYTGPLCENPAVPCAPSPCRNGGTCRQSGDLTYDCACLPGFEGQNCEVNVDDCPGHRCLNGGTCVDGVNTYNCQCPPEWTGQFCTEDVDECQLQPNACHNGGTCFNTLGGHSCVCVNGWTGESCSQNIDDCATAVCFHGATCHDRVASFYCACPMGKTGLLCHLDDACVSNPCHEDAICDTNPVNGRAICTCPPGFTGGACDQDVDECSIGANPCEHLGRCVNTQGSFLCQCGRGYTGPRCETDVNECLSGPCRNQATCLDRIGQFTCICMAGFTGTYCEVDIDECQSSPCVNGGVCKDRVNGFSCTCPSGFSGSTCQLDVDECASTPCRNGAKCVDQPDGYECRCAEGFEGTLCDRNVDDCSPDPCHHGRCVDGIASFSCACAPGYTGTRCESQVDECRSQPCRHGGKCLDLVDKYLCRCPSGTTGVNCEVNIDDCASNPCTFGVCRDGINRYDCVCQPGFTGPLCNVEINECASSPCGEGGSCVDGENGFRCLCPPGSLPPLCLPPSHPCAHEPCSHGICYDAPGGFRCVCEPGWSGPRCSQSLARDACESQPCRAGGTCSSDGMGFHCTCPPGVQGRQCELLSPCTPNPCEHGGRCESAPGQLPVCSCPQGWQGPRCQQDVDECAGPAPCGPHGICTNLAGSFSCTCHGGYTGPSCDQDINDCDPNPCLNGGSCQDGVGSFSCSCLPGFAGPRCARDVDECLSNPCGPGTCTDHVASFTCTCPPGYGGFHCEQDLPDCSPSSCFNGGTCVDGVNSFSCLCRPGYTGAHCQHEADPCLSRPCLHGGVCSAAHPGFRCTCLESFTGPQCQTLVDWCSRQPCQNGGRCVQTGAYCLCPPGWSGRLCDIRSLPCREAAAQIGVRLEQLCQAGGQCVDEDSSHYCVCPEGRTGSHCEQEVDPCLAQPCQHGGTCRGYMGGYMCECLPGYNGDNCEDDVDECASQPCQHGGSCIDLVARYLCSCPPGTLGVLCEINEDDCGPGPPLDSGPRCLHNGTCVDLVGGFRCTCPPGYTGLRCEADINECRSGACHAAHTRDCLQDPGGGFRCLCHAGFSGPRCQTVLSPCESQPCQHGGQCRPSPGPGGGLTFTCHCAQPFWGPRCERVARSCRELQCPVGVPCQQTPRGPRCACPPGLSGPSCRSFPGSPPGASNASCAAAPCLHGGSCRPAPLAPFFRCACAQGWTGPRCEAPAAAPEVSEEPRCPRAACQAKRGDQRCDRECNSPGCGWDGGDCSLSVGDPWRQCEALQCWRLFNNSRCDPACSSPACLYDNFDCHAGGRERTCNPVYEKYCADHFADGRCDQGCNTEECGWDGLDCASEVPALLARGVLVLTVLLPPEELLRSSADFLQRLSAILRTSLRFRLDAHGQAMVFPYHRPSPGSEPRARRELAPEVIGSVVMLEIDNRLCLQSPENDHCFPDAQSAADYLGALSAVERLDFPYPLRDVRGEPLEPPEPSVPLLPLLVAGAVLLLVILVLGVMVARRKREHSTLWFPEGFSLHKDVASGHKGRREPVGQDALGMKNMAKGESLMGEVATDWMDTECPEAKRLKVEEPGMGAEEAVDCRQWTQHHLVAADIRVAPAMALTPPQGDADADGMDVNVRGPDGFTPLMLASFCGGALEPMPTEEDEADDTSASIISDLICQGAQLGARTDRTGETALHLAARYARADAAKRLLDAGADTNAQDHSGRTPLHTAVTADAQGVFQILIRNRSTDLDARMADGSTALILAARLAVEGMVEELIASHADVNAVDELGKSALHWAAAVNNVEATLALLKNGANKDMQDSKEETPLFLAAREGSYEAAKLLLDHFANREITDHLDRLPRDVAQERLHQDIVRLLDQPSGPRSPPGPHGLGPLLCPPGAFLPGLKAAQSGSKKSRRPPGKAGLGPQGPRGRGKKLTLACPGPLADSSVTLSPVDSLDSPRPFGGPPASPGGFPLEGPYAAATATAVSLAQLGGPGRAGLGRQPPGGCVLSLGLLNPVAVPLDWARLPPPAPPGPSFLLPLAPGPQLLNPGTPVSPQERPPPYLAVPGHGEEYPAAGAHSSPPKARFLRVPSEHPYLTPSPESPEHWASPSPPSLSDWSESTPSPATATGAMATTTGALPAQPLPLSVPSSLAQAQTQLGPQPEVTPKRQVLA
Sequence of Torsin-1A-interacting protein 2 (Homo sapiens) (Q8NFQ8 whole entry, looked up): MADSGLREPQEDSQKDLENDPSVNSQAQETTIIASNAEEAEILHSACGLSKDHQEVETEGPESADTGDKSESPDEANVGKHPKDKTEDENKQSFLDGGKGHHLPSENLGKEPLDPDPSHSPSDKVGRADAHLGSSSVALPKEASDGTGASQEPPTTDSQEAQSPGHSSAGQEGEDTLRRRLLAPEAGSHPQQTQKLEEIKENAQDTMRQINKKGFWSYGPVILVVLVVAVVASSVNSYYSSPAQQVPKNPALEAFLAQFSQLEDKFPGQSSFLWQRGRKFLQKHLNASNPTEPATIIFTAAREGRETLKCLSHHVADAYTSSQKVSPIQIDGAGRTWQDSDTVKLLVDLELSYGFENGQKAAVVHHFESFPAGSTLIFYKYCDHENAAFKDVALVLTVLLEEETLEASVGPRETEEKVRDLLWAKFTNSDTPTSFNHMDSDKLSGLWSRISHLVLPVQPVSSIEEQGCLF

| SMILES | composite z-score [1] | z-score [2] | z-score [3] | z-score [4] | composite z-score [5] | z-score [6] | composite z-score [7] | composite z-score [8] | composite z-score [9] | composite z-score [10] |
| --- | --- | --- | --- | --- | --- | --- | --- | --- | --- | --- |
| CCOC(=O)NN=C1C[C@@H](O)[C@@H](O)[C@@H]2[C@@H]3C(=O)N(Cc4ccccc4)C(=O)[C@@H]3CC[C@H]12 | -0.278 | -0.907 (inactive) | -0.524 (inactive) | -1.33 (inactive) | -0.308 | -0.127 (inactive) | -0.138 | 0.0448 | -0.0518 | -0.0387 |
| O=C1C2=CC[C@H]3C(=O)N(c4cccc(Oc5ccccc5)c4)C(=O)[C@H]3[C@H]2[C@H](O)[C@@H]2O[C@H]12 | 0.435 | 0.135 (inactive) | -0.974 (inactive) | -0.147 (inactive) | -0.122 | -0.425 (inactive) | -0.139 | 0.744 | 0.92 | -0.0219 |
| CCC=CCCC(OC(=O)c1ccc(Br)cc1)C1=CCCCC1=O (stereo not given) | 1.33 | -1.32 (inactive) | -5.44 (inactive) | -2.98 (inactive) | 1.35 | -0.133 (inactive) | -0.0018 | 0.493 | 0.554 | -0.0187 |
| COC(=O)[C@@H]1CC[C@H](C)[C@@H](c2ccc(C)cc2)N1C(=O)c1ccc(C=NO[C@@H]2O[C@H](COC(C)=O)[C@@H](OC(C)=O)[C@H](OC(C)=O)[C@H]2OC(C)=O)cc1 | 1.43 | 1.26 (inactive) | -0.631 (inactive) | 0.876 (inactive) | 0.475 | -1.3 (inactive) | -0.0873 | 0.199 | 0.864 | 0.129 |
| COC(=O)CC=C[C@@H](C)[C@@H](C=NOC[C@H]1O[C@H](c2ccccc2)C=C[C@@H]1Oc1ccc(OC)cc1)NS(=O)(=O)c1ccc(C)cc1 | -1.27 | 0.0204 (inactive) | 0.321 (inactive) | -0.382 (inactive) | -0.744 | -0.513 (inactive) | -0.0785 | -0.882 | -0.939 | -0.195 |
| CC(C)=CCCC(C)=CCON=C1C[C@@H](O)[C@@H](O)[C@@H]2[C@@H]3C(=O)N(Cc4ccccc4)C(=O)[C@@H]3CC[C@@H]12 | 1.09 | 0.432 (inactive) | -0.114 (inactive) | -0.535 (inactive) | -0.859 | 0.326 (inactive) | -0.114 | 1.33 | 0.637 | 0.012 |
| CC(C)CON=C1C[C@@H](O)[C@@H](O)[C@@H]2[C@@H]3C(=O)N(C[C@@H]4CCCO4)C(=O)[C@@H]3CC[C@@H]12 | 0.242 | -1.49 (inactive) | 0.283 (inactive) | -0.625 (inactive) | 1.38 | 1.27 (inactive) | -0.209 | 0.262 | -0.435 | -0.22 |
| CO[C@H]1COC(=O)[C@@H](C)COC(=O)[C@H](COCc2ccccc2)NC(=O)CC=C[C@H]1C | 0.409 | 0.0827 (inactive) | -0.704 (inactive) | 0.007 (inactive) | -1.28 | 0.456 (inactive) | -0.128 | 0.98 | -0.944 | -0.196 |
| COc1ccc(COC(=O)NN=C2C[C@@H](O)[C@@H](O)[C@@H]3[C@@H]4C(=O)N(Cc5ccccc5)C(=O)[C@@H]4CC[C@H]23)cc1 | 0.413 | -0.457 (inactive) | -0.619 (inactive) | -1.17 (inactive) | 0.739 | -0.289 (inactive) | 0.287 | -1.24 | -0.0524 | -0.13 |
| C[C@@H]1NC(=O)[C@@H](C)COC(=O)[C@H](C)NC(=O)[C@@H](C)COC1=O | 0.455 | -0.335 (inactive) | -0.924 (inactive) | -1.94 (inactive) | 1.03 | -0.0698 (inactive) | -0.0186 | 0.79 | -0.0611 | 0.132 |
| CC(C)CCN1CCc2nc(COc3ccccc3)c3c(c2C1)CO[C@@H](C)C3 | 0.0135 | 0.377 (inactive) | -0.438 (inactive) | -0.531 (inactive) | 1.25 | 1.17 (inactive) | 0.111 | -0.0126 | -0.149 | -0.123 |
| C[C@H]1Cc2c(COc3ccccc3)nc3c(c2CO1)CN(CCOc1ccccc1)CC3 | 1.56 | -0.381 (inactive) | -2.38 (inactive) | -1.15 (inactive) | 1.76 | 1.11 (inactive) | -0.0998 | 0.216 | 1.16 | -0.0283 |
| CC(C)(C)N1C(=O)[C@H]2[C@H]3[C@H](O)[C@H](O)CC(=NOCc4ccccc4)[C@H]3CC[C@H]2C1=O | -0.201 | -0.612 (inactive) | -0.925 (inactive) | -0.22 (inactive) | 0.351 | 0.662 (inactive) | 0.439 | -0.616 | -0.288 | -0.125 |
| CO[C@@H]1C=CCC(=O)N2CCC[C@H]2C(=O)OC[C@@H](C)C(=O)OC[C@H]1C | 0.865 | -0.0313 (inactive) | -1.32 (inactive) | -0.918 (inactive) | -0.334 | 0.872 (inactive) | -0.143 | 1.56 | -0.0741 | -0.0444 |
| O=C1C[C@@H](O)[C@@H](O)[C@@H]2[C@@H]3C(=O)N(Cc4ccccc4)C(=O)[C@@H]3CC[C@@H]12 | 0.187 | -0.365 (inactive) | -0.136 (inactive) | -0.115 (inactive) | 0.824 | -0.174 (inactive) | -0.14 | 0.45 | 0.618 | -0.0432 |
| CCOC(=O)[C@H](CC(C)C)NC(=O)CCC1CC(OC(=O)NCc2ccc3c(c2)OCO3)CC2(CCCC(COC(=O)NCC(c3ccccc3)c3ccccc3)O2)O1 (stereo not given in full) | 0.915 | 0.417 (inactive) | 0.707 (inactive) | 0.34 (inactive) | 1.6 | 0.344 (inactive) | -0.145 | 0.617 | 0.79 | -0.0177 |
| COC(=O)[C@@H]1CC[C@H](C)[C@@H](c2ccc(C)cc2)N1C(=O)c1ccc(C=NO[C@@H](C)c2cn([C@H](CO)Cc3ccccc3)nn2)cc1 | 1.44 | 0.76 (inactive) | 0.249 (inactive) | 1.25 (inactive) | 1.57 | 1.35 (inactive) | -0.126 | 1.19 | 1.1 | 0.24 |
| CON=C1[C@H]2CCn3c(=O)n(-c4ccccc4)c(=O)n3[C@H]2[C@H](O)[C@@H]2O[C@H]12 | 0.887 | -1.57 (inactive) | -1.81 (inactive) | 2.3 (inactive) | 0.456 | -0.114 (inactive) | -0.205 | 1.02 | 0.646 | -0.177 |
| O=C1C=C[C@@H](O)[C@@H]2[C@@H]3C(=O)N(c4ccc(F)cc4F)C(=O)[C@@H]3CC[C@@H]12 | 0.0661 | -2.33 (inactive) | -2.21 (inactive) | -0.724 (inactive) | 0.587 | -0.421 (inactive) | -0.247 | 1.08 | 0.134 | -0.162 |
| CON=Cc1ccc(C(=O)N2[C@H](c3ccc(C)cc3)[C@@H](C)CC[C@H]2C(=O)OC)cc1 | 1.17 | -0.0099 (inactive) | -2 (inactive) | -0.637 (inactive) | 1.23 | 0.823 (inactive) | -0.293 | 0.292 | 0.772 | -0.262 |
| C[C@@H]1CC[C@H]2C(=O)O[C@@H](Cc3ccccc3)CN2[C@H]1c1ccc(Br)cc1 | 1.14 | 0.004 (inactive) | -2.36 (inactive) | -0.882 (inactive) | 1.16 | -0.529 (inactive) | -0.0258 | 0.31 | 0.22 | -0.0485 |
| CC(C)(C)N1C(=O)[C@H]2[C@H]3[C@H](O)[C@H](O)CC(=NO[C@@H]4O[C@H](CO)[C@@H](O)[C@H](O)[C@H]4O)[C@H]3CC[C@H]2C1=O | 0.693 | 0.768 (inactive) | -1.05 (inactive) | -0.235 (inactive) | 0.959 | -0.864 (inactive) | -0.0603 | 0.593 | 0.155 | 0.0334 |
| C#CCCCON=C1C[C@@H](O)[C@@H](O)[C@@H]2[C@@H]3C(=O)N(c4ccc(F)cc4F)C(=O)[C@@H]3CC[C@@H]12 | 0.108 | -0.326 (inactive) | -0.117 (inactive) | -1.3 (inactive) | -0.261 | 0.336 (inactive) | -0.124 | 0.561 | 0.0521 | -0.112 |
| C[C@H]1COC(=O)[C@@H]2CCCN2C(=O)[C@@H](C)COC(=O)[C@H](Cc2ccccc2)NC1=O | 0.907 | -0.801 (inactive) | 0.103 (inactive) | -1.2 (inactive) | 1.24 | 0.0412 (inactive) | -0.141 | 0.396 | 0.889 | 0.081 |
| COc1cccc([C@H]2Oc3ccc(OC)cc3C(=NO[C@@H](C)c3cn([C@H](CO)Cc4ccccc4)nn3)[C@@H]2O)c1 | 0.0733 | 0.401 (inactive) | 0.0329 (inactive) | 0.0485 (inactive) | -0.123 | -0.486 (inactive) | -0.21 | -0.335 | -0.367 | -0.18 |

From PubChem BioAssay
